# CYP2C19 inh = human CYP2C19 inhibition; P33261; CYP2C19 Supersomes, luciferin-H EGE luminescence, 30 min; inhibition, % at 5 µM; 96,000 tested, 21% active; AID 778;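 active = CYP2C19 inhibition above a set limit at 5 µM in the primary screen, cut at about 50% in these data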;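 note: plate controls were negative control wells for no effect and 2.5 mM tranylcypromine positive control for full effect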
# Target sequence (P33261 whole entry, looked up): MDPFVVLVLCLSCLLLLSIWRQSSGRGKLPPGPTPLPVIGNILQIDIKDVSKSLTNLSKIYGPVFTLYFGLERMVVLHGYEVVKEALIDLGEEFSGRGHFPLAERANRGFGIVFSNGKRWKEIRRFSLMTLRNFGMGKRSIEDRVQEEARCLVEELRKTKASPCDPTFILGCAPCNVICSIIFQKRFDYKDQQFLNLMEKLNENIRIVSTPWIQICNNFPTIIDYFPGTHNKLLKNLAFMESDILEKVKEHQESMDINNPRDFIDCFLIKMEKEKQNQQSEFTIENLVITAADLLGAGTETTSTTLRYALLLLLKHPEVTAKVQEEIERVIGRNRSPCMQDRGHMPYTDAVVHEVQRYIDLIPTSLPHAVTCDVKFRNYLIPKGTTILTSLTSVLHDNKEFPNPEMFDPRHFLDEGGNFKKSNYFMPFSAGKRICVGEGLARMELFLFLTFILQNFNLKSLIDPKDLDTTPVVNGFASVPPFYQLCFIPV
# CYP2C9 inh = blocks human cytochrome P450 2C9 | P11712 | AID 777 | CYP2C9 Supersomes, luciferin-H conversion, luminescence | 96,000 tested, 20% active | inhibition, % at 5 µM;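 active = blocking of liver enzyme CYP2C9 beyond about 50% at 5 µM, limit read from the data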
# CYP2C19 act = cytochrome P450 2C19 (human) activation | P33261 | activation factor at 5 µM | AID 1025 | recombinant CYP2C19, luciferin-H EGE luminescence; active compounds read high; 0 = fully inhibited enzyme, 1 = untreated enzyme | 96,000 tested, under 10 active;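 active = activation factor of at least 2 at 5 µM in the primary screen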;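 note: 0 = wells with 2.5 mM tranylcypromine and 1 = vehicle-only wells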
# CYP2C9 activ = activators of human CYP2C9; activation factor at 5 µM; P11712; 96,000 tested, 1.4% active; recombinant CYP2C9, luciferin-H conversion, luminescence; active compounds read high; factor 1 = untreated enzyme, 0 = blocked; AID 1024;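 active = activation factor of 2 or more for CYP2C9 at a 5 µM dose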;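 note: 0 = sulfaphenazole-blocked wells and 1 = vehicle-only wells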
# Cav32 inh = inhibitors of human Cav3.2 T-type calcium channel; Cav3.2-expressing cells, Fluo-4 calcium fluorescence FDSS; active compounds read low; 100,000 tested, 4% active; B-score at 10 µM;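 active = single-dose well whose peak fluorescence ratio is a statistical outlier from its plate by either plate-standardised score or position-corrected B-score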
# * = called active by the depositor; . = no result given. Shown are actives, neighbours in structure and some others; about 27% of the full set was active somewhere.
SMILES,CYP2C19 inh,CYP2C9 inh,CYP2C19 act,CYP2C9 activ,Cav32 inh
Cc1nc(NC(=O)c2ccccc2)sc1-c1csc(Nc2ccc(Cl)cc2)n1,44.8,-18.6,0.6,1.2,1.08
COc1ccc(OC)c(NC(=O)C23CCC(C)(C(=O)C2)C3(C)C)c1 (stereo unspecified),28.3,-130.4,0.7,2.3*,0.606
COc1ccc(C(=O)c2ccc(OC)c(N)c2)cc1N,22.0,-156.4,0.8,2.6*,-1.04
CCOc1ccccc1NC(=O)CSc1nnc(CNC(=O)c2ccco2)o1,18.2,23.7,0.8,0.8,-0.145
Cc1cccc(OCC(=O)Nc2ccc(S(=O)(=O)N3CCCC3)cc2)c1,21.3,47.1,0.8,0.5,.
Cc1cc2ncn(CCOc3ccccc3C#N)c2cc1C,77.0*,51.2*,0.2,0.5,-0.526
CCCCc1cc(=O)oc2cc(OCC(=O)N(CC)CC)ccc12,16.7,18.7,0.8,0.8,0.746
O=C(O)C(Cc1ccccc1)n1cccc1 (stereo unspecified),-4.7,-0.7,1,1,0.461
CN(C)S(=O)(=O)c1ccc(S(=O)(=O)N(CC(=O)Nc2ccccc2)Cc2ccco2)cc1,12.2,38.3,0.9,0.6,-3.56
CCOC(=O)C(C)c1nn(C)c(=O)c2ccccc12 (stereo unspecified),67.0*,15.4,0.3,0.8,-0.0445
CCn1c(SCC(=O)n2nc(C)cc2C)nnc1-c1ccc2c(c1)OCO2,30.1,-20.5,0.7,1.2,-0.204
Cc1ccc(S(=O)(=O)N2CCCC(C(=O)NC3=NCCS3)C2)cc1 (stereo unspecified),-3.2,-1.3,1,1,0.527
N#Cc1ccc(NC(=O)c2sc3cc(C(F)(F)F)cnc3c2-c2cccs2)cc1,-9.6,61.5*,1.1,0.4,-0.138
Nc1nc(SCC(=O)N2CCCCCC2)[nH]c(=O)c1NC(=O)c1ccco1,.,.,.,.,0.0782
N#Cc1nc(Cc2cccc3ccccc23)oc1NCCCN1CCOCC1,26.1,21.4,0.7,0.8,2.92
COc1ccc(NC(=O)CSc2nc3c(c(=O)n2-c2ccc(F)cc2)SCC3)c(OC)c1,73.1*,79.6*,0.3,0.2,0.0803
COC(=O)C1=C(C)NC(C)=C(C(=O)OC)C1c1cc2ccc(C)cc2[nH]c1=O,40.4,17.5,0.6,0.8,-0.234
Cc1ccc(C)c(NC(=O)c2sc(Cl)nc2-c2ccccc2)c1,44.9,39.1,0.6,0.6,-1.08
COc1ccc(C=NCC2COc3ccccc3O2)cc1OC (stereo unspecified),-7.1,-1.2,1.1,1,0.577
O=[N+]([O-])c1ccc([C@H](O)[C@H](CO)N=Cc2ccccc2O)cc1,-20.4,17.5,1.2,0.8,-0.581
CCc1ccc2c(c1)C(c1ccc([N+](=O)[O-])cc1)=NNC(c1ccc(F)cc1)=N2,-17.3,-1.8,1.2,1,-1.3
CCc1c(C)sc(NC(=O)c2cc(-c3ccco3)on2)c1C#N,-6.0,-8.6,1.1,1.1,0.385
CCN1CCN(Cc2cc(=O)oc3cc4c(cc23)CCC4)CC1,37.6,17.6,0.6,0.8,1.12
Cc1ccc(S(=O)(=O)NCCCOC(=O)Nc2ccncc2)cc1,91.5*,99.9*,0.1,0,0.72
CCCCNC(=O)CN1CCC2(O)CCCCC2C1c1ccccc1OC (stereo unspecified),42.0,41.0,0.6,0.6,0.348
SMILES,CYP2C19 inh,CYP2C9 inh,CYP2C19 act,CYP2C9 activ,Cav32 inh
Cc1n[nH]c(C)c1Sc1ccccc1N=Cc1cc([N+](=O)[O-])ccc1O,24.8,74.0*,0.8,0.3,-0.53
COC(=O)c1cc(CSc2nc3ccccc3[nH]2)oc1C,98.1*,86.9*,0,0.1,-1.19
Nc1ccc(C23CC4CC(CC(O)(C4)C2)C3)cc1,91.0*,23.5,0.1,0.8,-0.105
CCc1nc(N2CCN(C(=O)c3ccccc3)CC2)c(C#N)c2c1COC(C)(C)C2,75.1*,77.1*,0.2,0.2,-0.947
Cc1cccc(N2CCN(C(=O)C3CCN(S(=O)(=O)c4cccc5cccnc45)CC3)CC2C)c1 (stereo unspecified),85.2*,-31.5,0.1,1.3,.
COCCn1nnnc1C(c1cccc(C#N)c1)N1CCCCCC1 (stereo unspecified),68.5*,40.8,0.3,0.6,1.13
Cn1nc(-c2ccc(C(=O)NCC3CCCO3)cc2)c2ccccc2c1=O (stereo unspecified),29.4,12.8,0.7,0.9,-0.273
CC(=O)Nc1ccc(NC(=O)CSc2nccn2Cc2ccccc2)cc1,17.3,12.4,0.8,0.9,-0.0566
CC(NS(=O)(=O)c1ccc(OCC(=O)N2CCOCC2)c(Cl)c1)c1ccccc1 (stereo unspecified),48.8,63.7*,0.5,0.4,0.8

# Bioassay records from PubChem.
